In PubChem BioAssay AID504725 (Broad Institute, 2011):
Potency and affinity values are given separately.

These molecules were tested against KSHV LANA C-terminal domain (residues 932-1162) binding to LBS DNA (UniProt O40947) (assay: KSHV LANA DNA-binding disruption – biochemical, fluorescence polarization, cherry-picked samples, dose response (AID 504725)). Conditions: MBP-C-LANA / FAM-LBS DNA fluorescence polarization, percent change from plate compound-well median; series mostly up to 35 µM; activity change, negative = inhibition: at the top concentration; call rule not given here.

Activity change, negative = inhibition, inactive:
COc1cccc(-c2cc(C(=O)N3CCN(S(=O)(=O)c4ccccc4)CC3)[nH]n2)c1 -0.423%, CC1CC(C)CN(C(=O)c2ccc3ncsc3c2)C1 (configuration not stated) 1.32%, O=C(COC(=O)c1ccc([N+](=O)[O-])o1)NCCCc1ccccc1 -6.75%, O=C(O)c1ccccc1NC(=O)c1cc(-c2ccccc2)nc2ccccc12 -0.076%, CCc1noc(C)c1C(=O)N1CCCC(N2CCN(c3ccc(F)cc3)CC2)C1 (configuration not stated) 0.418%, COc1ccc(C(C)=O)cc1CN(C)C 0.24%, Oc1ccc(-c2nc3ccccn3c2NCc2ccco2)cc1 0.047%, CCOC(=O)c1c(C)nc2cc(C)ccn12 -12.6%, CCN(C(=O)COC(=O)c1ccc([N+](=O)[O-])o1)C1CCCCC1 -4.41%, CC(Sc1nc2ccccc2s1)C(=O)Nc1nnc(C(C)C)s1 (configuration not stated) -11.3%, Cc1ccc(N=Nc2c(O)[nH]c3ccc(F)cc23)cc1 30.9%, O=C(O)C1(c2ccccc2)CCN(S(=O)(=O)c2ccc(Cl)s2)CC1 -3.28%, Cc1cc(NS(=O)(=O)c2ccc(Nc3nc(-c4sc(N)nc4C)cs3)cc2)no1 -10.2%, COc1ccc(NC(=O)CO/N=C2/CCCc3nonc32)c(OC)c1 3.72%, CCN(C(=O)COC(=O)CNS(=O)(=O)c1ccc(SC)c([N+](=O)[O-])c1)C1CCCCC1 -3.89%, COC(=O)c1sc(C(F)(F)F)c(-c2ccccc2)c1S(=O)(=O)N1CCOCC1 0.068%, COc1ccc(/C=C/c2cc(C(F)(F)F)[nH]c(=O)n2)cc1OC 1.17%, CN(c1ccccc1)S(=O)(=O)c1cccc(NS(=O)(=O)c2cccc(C(=O)O)c2)c1 2.38%, O=C(O)CC1(CC(=O)NCc2ccncc2)CCCCC1 0.912%, Cc1ccc(N(C)C(=O)C2CCCN2S(=O)(=O)c2ccc3c(c2)n(C)c(=O)c(=O)n3C)cc1 (configuration not stated) -3.63%, FC(F)(F)c1nnc(-c2ccccc2)nc1N1CCCC1 1.81%, O=C(O)C(c1ccccc1)N1C(=O)/C(=C\c2ccc(-c3cccc(Cl)c3)o2)SC1=S (configuration not stated) -13.5%, O=C(/C=N/NC(=O)c1ccc(Cl)cc1Cl)c1ccccc1 2.06%, Cc1cc(NC(=O)CSc2nnc(COc3cccc(C)c3C)n2C)no1 0.641%, NC(=S)N/N=C/c1ccc(-c2ccc([N+](=O)[O-])cc2)o1 18%, CC1CC(C)(C)NC(=S)N1CC(=O)N(C)Cc1ccccc1 (configuration not stated) -0.507%, O=C(Nc1ccc(Br)cn1)c1cccc2ccccc12 3.91%, O=C(OCC(=O)N1N=C(c2ccc(Cl)cc2)CC1c1ccco1)c1cccnc1 (configuration not stated) -0.003%, Cn1c(=O)c2c(nc(N/N=C/c3ccc(OC(=O)c4ccco4)cc3)n2Cc2ccc(F)cc2)n(C)c1=O 1.89%, O=C(NCCCN1CCCC1=O)c1ccc2c(c1)ncn2C1CCCCC1 3.25%, CC(=O)N(C(C)=O)N1C(=O)c2cccc3c(N4CCOCC4)ccc(c23)C1=O -9.94%, COc1cc(SC)ccc1C(=O)Nc1nc(C)cs1 -2.79%, O=C1C=C(c2ccoc2)N2CCC[C@H]2C1 -8.87%, O=C(CC1CCCC1)N1CCN(S(=O)(=O)c2ccccc2)CC1 0.235%, CC(=O)O[C@@H]1[C@@H](OC(C)=O)[C@H](n2ccc3cc([N+](=O)[O-])ccc32)OC[C@@H]1OC(C)=O 2.23%, CCCn1c(SCC(=O)NCc2cccs2)nc2c1c(=O)n(C)c(=O)n2C 1.8%, COc1cccc(OC)c1C(=O)Nc1cc(C)on1 1.95%
